GAA850 FXN act: increases GAA850 frataxin promoter reporter activity; HEK293 lucGAA850 FXN promoter luciferase reporter, 24 h; percent of 10 µM SAHA response; activation, % at 6 µM; 0.56% of 360,000 active;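 active means activation above the average of all compounds screened plus 3 SD, cutoff fixed separately per campaign, cut at about 7.5% in these data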;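 further: 0% = DMSO wells and 100% = 10 µM SAHA wells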
SMARCA2 act: SMARCA2 function activation, primary screen | activation, % at 9.1 µM | MG213 cells, MMTV-luciferase reporter, dexamethasone, overnight | 1% of 370,000 active; in the data active means activation above about 7.8%;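 further: 0% = vehicle wells and 100% = reference activator wells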
PG9 binder: binds the HIV-1 gp120 antibody PG9 | TR-FRET gp120-PG9 antibody binding | inhibition, % at 6.7 µM | 0.43% of 360,000 active | AID 624416; in the data active means inhibition above about 8.5%
HSF1 inh: HSF1 inhibition; activity change, negative = inhibition, % at 7.5 µM (by protocol); 0.77% of 300,000 active; NIH3T3-HGL HSE-luciferase, MG132-induced, luminescence 8 h; hits give low values; AID 2098;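 active means more than half of replicate wells show activity change below -50%, luminescence cut by over half; inconclusive means some wells, but at most half, below -50%; inactive means no replicate well below -50%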;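 further: luciferase reports HSF-1 transcriptional activity via heat shock element; 0% = median of DMSO wells and -100% = zero luminescence signal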
AI-2 QS modul: Vibrio harveyi AI-2 quorum sensing modulation. 0.4% of 300,000 active. AID 2094. Vibrio harveyi JMH597 AI-2 luminescence/OD600 ratio, 9 h; hits give low values; strain lacks LuxN and CqsS sensors; 0 = neutral-control median. activity change, % at 7.5 µM; in the data active means activity change below about -75%, passing the limit was not always enough; inconclusive means no clear call, values can overlap the other calls;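 further: luminescence divided by OD600 gain over 9 h not by final OD600 alone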
HSP90 refold inh: blocks HSP90-mediated luciferase refolding in reticulocyte lysate | Rabbit reticulocyte lysate, luciferase refolding luminescence, 3 h | inhibition, % at 5.6 µM | AID 1789 | 0.91% of 290,000 active;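 active means inhibition above the screen-wide mean plus 3 SD, computed separately per campaign, cut at about 16% in these data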;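 further: 0% = DMSO wells and 100% = 60 µM geldanamycin wells; inhibitors lower the luminescence because luciferase stays unfolded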
SMARCA2 conf: confirmation of SMARCA2 (BRM) function activators; activation, % at 9.1 µM; MG213 cells, MMTV-luciferase with dexamethasone, luminescence, overnight; MG213 cells expressing E1A, Rb sequestered; DMSO wells 0%, reference activator 100%; shares compounds with SMARCA2 act; AID 652260; 30% of 3,500 active;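 active means activation above its plate's cutoff, the mean activation of tested wells plus 3 SD, cut at about 7.9% in these data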
GAL4-VP16 Luc: counter-screen for SMARCA2 activators: GAL4-VP16 luciferase reporter activation; shares compounds with SMARCA2 act; HEK293 GAL4-VP16 pG5luc reporter, luciferase luminescence; scaled: DMSO wells 0%, SAHA wells 100%; activation, % at 9.1 µM; 41% of 3,500 active; AID 686939;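 active means activation above the solvent-only control well mean plus 3 SD, averaged across control plates, cut at about 5.2% in these data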
Starred values were filed as active, the others as inactive; i = inactive; ? = inconclusive; / = not tested or not shown. Sampled rows, rich in hits. Any-hit rate of the full collection: about 3.4%.

SMILES | GAA850 FXN act | SMARCA2 act | PG9 binder | HSF1 inh | AI-2 QS modul | HSP90 refold inh | SMARCA2 conf | GAL4-VP16 Luc
CCN(CC)S(=O)(=O)c1ccc(C)c(C(=O)Oc2cccc(-c3cnc4ccccc4n3)c2)c1 | 0 | -1 | -2 | 3 | 11 | 1 | / | /
N/C(=N\OC(=O)c1ccc(Cl)cc1Cl)c1ccccc1 | -1 | 3 | 0 | ? | 4 | 16 | / | /
O=C(Cc1ccccc1Cl)NCCN1C(=O)C2C3C=CC(C3)C2C1=O (configuration not stated) | / | -3 | / | / | / | / | / | /
COc1cccc(C=NNc2ccc([N+](=O)[O-])cn2)c1OC | 2 | 8.3* | 1 | / | / | / | 7 | 3
COc1ccc(S[C@]2(C(=O)N3CCN(C(C)=O)CC3)CC(=O)N[C@@H]2c2ccc(OC)cc2)cc1 | / | -4 | / | / | / | / | / | /
COc1ccc(CN2C(=O)[C@]3(NCCc4c3[nH]c3ccc(OC)cc43)c3cc(Br)ccc32)cc1 | / | -2 | / | / | / | / | / | /
COc1cc(/C=N/NC(=O)c2nonc2C)ccc1O | 1 | 9.4* | -1 | 8 | 6 | -2 | 6 | 0
O=C(COC(=O)c1cccnc1Cl)Nc1nc(-c2ccccc2)cs1 | 2 | 9.9* | -3 | 18 | 20 | 3 | 1 | 2
CC(C)(C)C1CCc2c(sc(NC(=O)C3CC=CCC3C(=O)O)c2C#N)C1 (configuration not stated) | 2 | 5 | -3 | 1 | 5 | -4 | / | /
Cc1ccsc1/C=N/Nc1nc2ccccc2[nH]1 | 7 | 12* | -19 | i | 29 | 6 | 13* | 15*
COC(=O)[C@]12C[C@H](CC(=O)NCc3ccc(C)o3)C(=O)N(Cc3ccc4c(c3)OCO4)C1=C[C@H](COCc1ccccc1)O[C@@H]2C | / | -2 | 2 | / | / | / | / | /
COC(=O)C1C(=O)c2c([nH]c(C(=O)OC3CCCC3)c2C)CC1C (configuration not stated) | 5 | 8.2* | -1 | 0 | -14 | -3 | 7 | 8.4*
COc1cc(C(=O)c2cocc2C(=O)c2ccc3c(c2)OCO3)cc(OC)c1OC | -2 | 9.0* | -3 | -15 | 10 | 0 | 0 | 6.3*
COc1ccc(-c2cc(NC=O)c3ncc(-c4cccc(C(=O)NCCN(C)C)c4)n3c2)cc1 | -2 | 8.0* | -2 | / | / | / | 11* | 0
COc1ccc(-c2nc(CN3CCN(Cc4ccccc4)CC3)c(C)o2)cc1 | 2 | -3 | 1 | -6 | 13 | 3 | / | /
O=C(Nc1cccc([N+](=O)[O-])c1)c1ccc([N+](=O)[O-])o1 | 0 | 15* | 0 | / | / | / | 19* | 2
CCn1c(-c2cccs2)nc2ccccc21 | 2 | 2 | 0 | 4 | 8 | -4 | / | /
COc1ccc(C(=O)c2[nH]c(N)c(C(=O)c3c[nH]c4ccccc34)c2-c2ccc(OC)cc2)cc1 | / | 2 | 0 | / | / | / | / | /
CC1=CSC2=NC(=O)/C(=C\c3cccn3-c3ccccc3)C(=N)N12 | -2 | -1 | -2 | -14 | 5 | 4 | / | /
Cc1nn(-c2ccc(Cl)cc2)c(N)c1C(O)(CSc1nccn1C)C(F)(F)F (configuration not stated) | -2 | 0 | -1 | / | / | -5 | / | /
NC(=O)c1ccsc1NC(=O)c1cccs1 | 1 | -1 | -1 | -11 | 22 | 2 | / | /
Cc1ccc(S(=O)(=O)Nc2nc3ccccc3nc2NCc2ccco2)cc1 | 6 | 8.7* | 0 | 44 | 18 | -1 | 22* | 19*
COc1ccc(CNc2nc3ccccc3n2C)c(OC)c1 | 3 | 8.0* | 0 | 24 | 11 | -1 | 10* | 10*
Cc1c(C)n(Cc2ccc(-c3ccccc3C(=O)O)cc2)c2ccc(C(=O)N[C@@H](C)c3ccc(Br)cc3)cc12 | / | 0 | / | / | / | / | / | /
Cc1ccc2nc(N3C(=O)CNC3=S)sc2c1 | 4 | 15* | -3 | 21 | 8 | 10 | -4 | 16*
SMILES | GAA850 FXN act | SMARCA2 act | PG9 binder | HSF1 inh | AI-2 QS modul | HSP90 refold inh | SMARCA2 conf | GAL4-VP16 Luc
Cn1ccc(NC(=O)c2ccc(Cl)cc2Cl)n1 | 2 | 8.6* | 1 | / | / | / | 5 | 10*
Cc1ccc(Cl)cc1NC(=O)OCCN(C)C(=O)Nc1cc(Cl)ccc1C | / | -6 | 0 | / | / | / | / | /
CCOC(=O)c1sc(NC(=O)c2cncc(Br)c2)nc1C | / | 10* | -1 | 2 | 1 | -1 | 4 | 9.3*
CC(C)(C)c1ccc(-c2nnc(SCC(=O)NC3CC3)o2)cc1 | 4 | 9.0* | 0 | / | / | / | 0 | 5.5*
O=C(Oc1cccc(-c2cnc3ccccc3n2)c1)c1ccco1 | 2 | 10* | -4 | 28 | 2 | 2 | 8.7* | 13*
O=C(Nc1ncccn1)c1ccc([N+](=O)[O-])o1 | 4 | 15* | -4 | 24 | -68 | 1 | 10* | 1
COc1ccc(N2CCN(c3cncc(C)n3)CC2)cc1 | 0 | 8.2* | -1 | / | / | / | -1 | 2
CCN(CC)c1ccc(S(=O)(=O)N2CCOCC2)cc1NC(=O)CNCc1cccc(Cl)c1 | 2 | -1 | -1 | / | / | / | / | /
COCCCNC(=O)C[C@H]1C[C@@]2(C(=O)OC)C(=C[C@H](C3CCCC3)O[C@@H]2C)N(Cc2ccccc2)C1=O | / | -7 | 3 | / | / | / | / | /
COC(=O)[C@]12C[C@H](CC(=O)N3CCOCC3)C(=O)N(Cc3ccccc3)C1=C[C@H](C(C)(C)C)O[C@@H]2C | / | -6 | -1 | / | / | / | / | /
CCOCCCNC(=O)C1CCN(S(=O)(=O)c2cc3c(cc2Br)CCN3C(=O)CC)CC1 | / | -3 | / | / | / | / | / | /
COC(=O)c1cc(Br)c(=O)n(CCc2ccccc2)c1 | -1 | 2 | 1 | -5 | 5 | 5 | / | /
Cc1ccc(CN2CC(C(=O)Nc3cc(C)ccn3)CC2=O)cc1 (configuration not stated) | 7 | 10* | -3 | 4 | 37 | / | 17* | 6.3*
Cc1nc(NC(=O)Nc2ccc(Cl)cc2)sc1C | 5 | 8.6* | 2 | 27 | 1 | 3 | 3 | 10*
CC(=O)Nc1ccc(-c2cc(-c3ccccc3)nc(-c3ccccc3)n2)cc1 | 3 | -2 | 0 | 0 | 10 | -4 | / | /
O=C(Nc1cc2c(oc1=O)CCCC2=O)c1ccc(Cl)cc1 | 0 | 9.4* | -2 | 14 | 23 | 1 | 5 | 2
COc1ccc(-c2ccccc2C2Cc3nnccc3CN2)cc1 (configuration not stated) | / | 3 | 0 | / | / | / | / | /
O=C(c1cc2cc(F)ccc2[nH]1)N1CCc2ccccc21 | 3 | 10* | 7 | 35 | 33 | -2 | 8 | 9.3*
CN(c1cccc(NC(=O)COc2ccc(Cl)cc2Cl)c1)S(C)(=O)=O | 3 | 9.4* | -2 | 11 | 31 | 1 | 0 | 9.1*
CC(C)(C)OC(=O)Nc1ccccc1-n1nnnc1C(C(=O)c1ccc(F)cc1)N1CCN(c2ccccn2)CC1 (configuration not stated) | / | -2 | -2 | / | / | / | / | /
